An excerpt weighted towards active compounds, which were near 1.2% of everything screened.
p97 ATPase inh – inhibitors of human p97 ATPase, primary screen, biochemical; AID 1481, 2009; 220,000 tested, 0.42% active; Transitional endoplasmic reticulum ATPase (Homo sapiens), P55072; recombinant p97 ATPase, Kinase-Glo ATP luminescence, 3 h; inhibition, % at 8 µM; in the data active means inhibition above about 15%;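 further: 0% = DMSO vehicle and 100% = wells lacking enzyme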
SUMO HTRF inh – inhibitors of in vitro SUMOylation cascade, primary screen, biochemical, HTRF, uHTS. 290,000 tested, 0.36% active. AID 2006, 2009. HTRF SUMOylation assay, SAE1/SAE2 + UBC9. SUMO-conjugating enzyme UBC9 (Homo sapiens), P63279. inhibition, % at 35 µM; in the data active means inhibition above about 50%, passing the limit was not always enough
Target sequence (P63279 whole entry, looked up): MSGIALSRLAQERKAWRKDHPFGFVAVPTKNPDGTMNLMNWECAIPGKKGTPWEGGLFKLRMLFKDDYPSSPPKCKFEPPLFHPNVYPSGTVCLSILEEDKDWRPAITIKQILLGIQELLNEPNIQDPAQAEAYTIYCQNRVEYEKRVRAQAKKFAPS
DTT redox prof – compounds producing H2O2 with reducing agent – biochemical, NIH compound library profiling, artefact control for MLSCN library redox annotation, primary screen. DTT-dependent redox cycling H2O2, phenol red/HRP absorbance; 100% = 100 µM peroxide control, 0% = buffer. activation, % at 10 µM. 200,000 tested, 0.03% active;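 active means activation of at least 50% relative to the plate's high and low controls in the primary single-dose screen; inactive means activation below 50%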;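 further: compound incubated with DTT at 0.8 mM final as the reducing agent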
PKD1 kinase inh – inhibitors of human PKD1 kinase, biochemical, fluorescence polarization | PKD1 kinase fluorescence polarization assay | Serine/threonine-protein kinase D1 (Homo sapiens), Q15139 | 200,000 tested, 0.056% active | inhibition, % (concentration not given with the values) | AID 797, 2007; in the data active means inhibition above about 50%
FAS-TE inh – FAS thioesterase domain inhibitors, primary screen, biochemical, fluorescence intensity, uHTS. recombinant FAS-TE, OMFH fluorogenic substrate, fluorescence endpoint. inhibition, % at 15 µM. 360,000 tested, 0.67% active;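 active means compounds whose normalised, plate-corrected inhibition of enzyme fluorescence in the single-dose primary screen is 50% or more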;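 further: 0% = DMSO with enzyme and 100% = substrate without enzyme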
Furin inhibitor – human furin inhibitors, primary screen, biochemical, fluorescence intensity | purified furin, fluorogenic substrate cleavage | 220,000 tested, 0.061% active | inhibition, % at 20 µM or 30 µM | P09958; in the data active means inhibition above about 25%
FAS-TE inh conf – FAS thioesterase domain inhibitors, confirmation, biochemical, fluorescence intensity, single concentration | shares compounds with FAS-TE inh | recombinant FAS-TE, OMFH fluorogenic substrate | inhibition, % at 15 µM | 2,300 tested, 45% active;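 active means compounds inhibiting the enzyme by at least 50% at 15 µM in any one of the replicates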;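 further: 0% = enzyme with DMSO only and 100% = wells lacking enzyme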
An asterisk follows results filed as active; / = not tested or not shown.

SMILES	p97 ATPase inh	SUMO HTRF inh	DTT redox prof	PKD1 kinase inh	FAS-TE inh	Furin inhibitor	others
CCOC(=O)[C@H]1[C@H]2COc3ccc(Cl)cc3[C@@H]2N2C(=O)CN(Cc3ccccc3)C(=O)[C@@]12C	/	/	/	/	13.9	/
CNc1ncnc2c1ncn2[C@H]1CN(Cc2cccc3ccccc23)C[C@@H](CO)O1	/	/	/	/	-6.0	/
CCOc1ncccc1C(=O)Nc1cccc(Cl)c1Cl	-0.9	-3.4	-2.2	-6.3	-5.5	-25.4
COC(=O)c1cc(F)c(-n2cncn2)c(F)c1	-3.1	6.3	0.6	-6.5	-5.6	-18.5
CCOc1ccc(-n2c(SCc3ccc([N+](=O)[O-])cc3)nnc2-c2ccccc2)cc1	-0.3	-2.8	0.2	-5.6	63.2*	-12.4	FAS-TE inh conf=55.9*
CN(CCc1ccccc1)C(=O)c1cccc(NC(=O)Cc2cccc(NC(=O)C3CCCN(C(=O)c4ccccc4)C3)c2)c1 (configuration not stated)	/	/	/	/	-10.7	/
Cc1nc(N2CCN(c3ccccn3)CC2)c2c(C)c(C(=O)Nc3c(C)cc(Br)cc3C)sc2n1	/	1.8	/	/	73.1*	/	FAS-TE inh conf=15.1
Cc1ccc([C@@H]2CC=C(C(=O)O)[C@H](c3ccc(C(C)(C)C)cc3)N2S(=O)(=O)c2ccc(C)cc2)cc1	/	/	/	/	18.9	/
CCOc1ccc(NC(=O)CN2C(=O)CSc3ccc(S(=O)(=O)N4CCCC4)cc32)cc1	/	/	/	/	30.3	/
